SKN-1 inh: blocks SKN-1 activity in C. elegans; C. elegans VP596 Pgst-4::GFP/RFP ratio, acrylamide-induced, 24 h; inhibition, % at 21.8 µM; 0.49% of 360,000 active; AID 624304;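 active = interference check ratio from 0.5 to 1.5 plus GFP to RFP signal ratio inhibition reaching or exceeding a fixed threshold, cut at about 30% in these data, passing the limit was not always enough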
esBAF inh: blocks esBAF chromatin remodeling in mouse ES cells; Bmi1-luciferase knock-in reporter, 24 h; 100% = twice the neutral-well signal; reporter increase, % at 12.5 µM; 2% of 350,000 active; in the data active = activation above about 40%;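 also: 0% = median of the plate's neutral control wells and 100% = double that signal; a rise in the Bmi1 reporter signal indicates esBAF inhibition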
NR3A LBD binder: modulators (binders) of human NR3A ligand-binding domain. NR3A LBD differential scanning fluorimetry, Tm shift; 0% = protein alone, 100% = glycine-bound protein. Tm shift relative to glycine control, % at 25 µM. 2.5% of 340,000 active;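 active = melting temperature shift of at least 10% of the positive control shift, at one fixed dose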
Vif inh: inhibitors of HIV Vif; inhibition, % at 7.49 µM; HEK293T cells, Vif self-association by quenched fluorescence, imaging, 24 h; AID 602346; 0.35% of 340,000 active; in the data active = inhibition above about 50%, passing the limit was not always enough
NadD block: inhibitors of Staphylococcus aureus NadD; purified NadD enzyme, colorimetric absorbance read-out; inhibition, % at 20 µM; 0.78% of 360,000 active; in the data active = inhibition above about 26%
SMARCA2 act: increases SMARCA2 function in MMTV reporter cells. activation, % at 9.1 µM. 1% of 370,000 active. AID 652017. MG213 cells, MMTV-luciferase reporter, dexamethasone, overnight; in the data active = activation above about 7.8%;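 also: 0% = vehicle wells and 100% = reference activator wells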
The depositor's hits bear a star. This is a sample that favours compounds with a hit; in the whole collection about 5.2% have one here.

What do the screens show for `Cc1cc(C(=O)N/N=C/c2ccc(O)c(O)c2O)c(C)n1-c1ccccc1`?
SKN-1 inh: 13; NR3A LBD binder: -5; Vif inh: 19; NadD block: 33*; SMARCA2 act: -3

What do the screens show for `CCCNC(=O)[C@@H]1[C@@H](CO)[C@@H]2Cn3c(ccc(-c4ccc(F)cc4)c3=O)[C@@H]2N1CC1CC1`?
esBAF inh: -4

How did Cc1ccc(-n2nc3c(N4CCC(C(=O)NCCc5ccccc5C)CC4)nnc(C)c3c2C)cc1 do in these assays?
SKN-1 inh: -3; esBAF inh: 5; NR3A LBD binder: -5; Vif inh: 54*; NadD block: 4

How did FC(F)Sc1ccc(N=C2NN=C(c3ccc4c(c3)OCCO4)CS2)cc1 do in these assays?
SKN-1 inh: 7; esBAF inh: 25; NR3A LBD binder: 15*; Vif inh: -5; NadD block: 21; SMARCA2 act: -4

How did C[C@H]1CN([C@@H](C)CO)S(=O)(=O)c2ccc(-c3cccc(F)c3)cc2O[C@H]1CN(C)CC1CC1 do in these assays?
esBAF inh: 0

Results for O=C(NC(=S)Nc1ccc(NC(=O)c2ccccc2)cc1)c1ccc(F)cc1 ?
SKN-1 inh: 3; NR3A LBD binder: 20*; Vif inh: 51*; NadD block: 2; SMARCA2 act: -4

How did COC(=O)c1cc(-c2ccc(Br)cc2)on1 do in these assays?
SKN-1 inh: 0; esBAF inh: -3; NR3A LBD binder: -6; Vif inh: 5; NadD block: -7; SMARCA2 act: -1

What do the screens show for `CN(C)CC(=O)N[C@H]1CC[C@H](CCNC(=O)C2CCC2)O[C@H]1CO`?
esBAF inh: 5

How did O=C(NCC[C@H]1CC[C@@H](NS(=O)(=O)c2ccccc2)[C@H](CO)O1)c1ccccc1F do in these assays?
esBAF inh: 0

Results for NC(=O)c1ccccc1NC(=O)Nc1ccc(F)c(Cl)c1 ?
SKN-1 inh: 0; NR3A LBD binder: 33*; Vif inh: 6; NadD block: -1; SMARCA2 act: -1

Results for O=C1Nc2ccccc2C(O)(C(=O)NCc2ccco2)N1c1ccc(Cl)c(Cl)c1 (stereo not given) ?
SKN-1 inh: 42*; esBAF inh: 1; NR3A LBD binder: 1; Vif inh: 8; NadD block: 6

What do the screens show for `CC(=O)Nc1nnc(SCc2ccc(F)cc2)s1`?
SKN-1 inh: 4; esBAF inh: 46*; NR3A LBD binder: -2; Vif inh: 4; NadD block: -7; SMARCA2 act: 2

How did Cc1ccc(OCCn2c(=O)n(C)c3ccccc32)cc1 do in these assays?
SKN-1 inh: 9; esBAF inh: 85*; NR3A LBD binder: -2; Vif inh: -11; NadD block: -5; SMARCA2 act: 7

Results for O=[N+]([O-])c1ccccc1NCCOc1ccccc1 ?
SKN-1 inh: 46*; NR3A LBD binder: 2; Vif inh: -1; NadD block: -10; SMARCA2 act: 6

What do the screens show for `COc1cccc(C(=O)COC(=O)C(C)N2C(=O)c3ccccc3C2=O)c1` (stereo not given)?
SKN-1 inh: -7; esBAF inh: -7; NR3A LBD binder: 14*; Vif inh: -1; NadD block: -8; SMARCA2 act: 1

Results for Cc1ccc2cc(CN(CC3CCCO3)C(=O)NC3CCCCC3)c(=O)[nH]c2c1C (stereo not given) ?
SKN-1 inh: 10; esBAF inh: -21; NR3A LBD binder: -2; Vif inh: -13; NadD block: 12; SMARCA2 act: 2

Results for Cc1ccc(CNC(=O)c2ccc(N3CCC4(CC3)CC(c3ccccc3)=NO4)c(NC(=O)c3cccc(C)c3)c2)cc1 ?
SKN-1 inh: 16; esBAF inh: -4; NR3A LBD binder: 1; Vif inh: -2; NadD block: 8; SMARCA2 act: -1

Results for COc1cc(NC(=S)NCCc2c[nH]c3ccccc23)c(OC)cc1Cl ?
SKN-1 inh: 11; NR3A LBD binder: 36*; Vif inh: 3; NadD block: -6; SMARCA2 act: -4

How did COc1ccc(CN(C)C[C@H]2OCCCC[C@H](C)Oc3ccc(NS(=O)(=O)c4ccc(F)cc4)cc3C(=O)N([C@H](C)CO)C[C@H]2C)cc1 do in these assays?
esBAF inh: 1

Results for COc1cccc(NC(=O)N(C)C[C@H]2OCc3ccccc3-c3ccccc3C(=O)N([C@@H](C)CO)C[C@H]2C)c1 ?
esBAF inh: -11

How did CS(=O)(=O)Nc1ccc(-c2cn3c(n2)SCC3)cc1 do in these assays?
SKN-1 inh: 6; esBAF inh: 5; NR3A LBD binder: 2; NadD block: 1; SMARCA2 act: 2

Results for CC(=O)Nc1nc2cc3c(cc2s1)OCO3 ?
SKN-1 inh: 10; esBAF inh: 57*; NR3A LBD binder: -1; Vif inh: -5; NadD block: -4; SMARCA2 act: 2

What do the screens show for `C/C(=N\NC(=O)c1cc(-c2cccc([N+](=O)[O-])c2)n[nH]1)c1ccccc1O`?
SKN-1 inh: -9; NR3A LBD binder: 26*; Vif inh: 1; NadD block: 10; SMARCA2 act: 0

Results for COc1cc(S(=O)(=O)N2CCOCC2)cc(C(=O)NCC(c2cccs2)N2CCOCC2)c1OC (stereo not given) ?
SKN-1 inh: -1; esBAF inh: 9; NR3A LBD binder: 2; Vif inh: 15; NadD block: -5; SMARCA2 act: -1

Results for COc1cc2sc3ccc(C#Cc4ccccn4)cc3c(=O)c2cc1OC ?
SKN-1 inh: 14; esBAF inh: 11; NR3A LBD binder: -1; Vif inh: -1; NadD block: 0; SMARCA2 act: 2

Results for NNc1nc2ccc(F)cc2s1 ?
SKN-1 inh: 2; NR3A LBD binder: 1; Vif inh: 5; NadD block: -3; SMARCA2 act: 2

Results for C/C(=N\NC(=O)c1ccc(Br)cc1)C1C(=O)c2ccccc2C1=O ?
SKN-1 inh: 8; esBAF inh: 16; NR3A LBD binder: 14*; Vif inh: -10; NadD block: 2; SMARCA2 act: 0

What do the screens show for `Cc1cc(C)c(-c2csc(NC(=O)/C=C/c3cccs3)n2)c(C)c1`?
SKN-1 inh: 3; esBAF inh: 10; NR3A LBD binder: 0; Vif inh: -22; NadD block: 7; SMARCA2 act: -6

Results for COc1ccc(CNc2ncccc2[N+](=O)[O-])cc1 ?
SKN-1 inh: 9; esBAF inh: 54*; NR3A LBD binder: 0; Vif inh: -4; NadD block: -1; SMARCA2 act: 3

How did C[C@@H]1CN([C@H](C)CO)C(=O)Cc2cc(NC(=O)CCC(F)(F)F)ccc2O[C@H]1CN(C)C(=O)Nc1cccc2ccccc12 do in these assays?
esBAF inh: -1

How did C[C@H](CO)N1C[C@H](C)[C@@H](CN(C)C(=O)Nc2cccc(F)c2)OCc2cnnn2CCCC1=O do in these assays?
esBAF inh: 1

What do the screens show for `FC(F)(F)c1cc(-c2ccccc2)nc(NC2CCCC2)n1`?
SKN-1 inh: 37*; NR3A LBD binder: 2; Vif inh: -3; NadD block: 9; SMARCA2 act: 1
